WRN helicase inh-1 – qHTS for Inhibitors of WRN Helicase; Potency, µM (titrated, usually from 114 µM), for the others: at the top dose activity change, negative = inhibition, actives largely listed as inhibitors; WRN helicase unwinding, fluorescent forked duplex, kinetic; Bifunctional 3'-5' exonuclease/ATP-dependent helicase WRN (Homo sapiens), Q14191; hit rate 0.46% among 360,000; further: on the % scale 0 is the no-effect control and ±100 the full control effect; nearly all actives have a fitted effect of over 55% in size
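Screening of the MLSMR collection measured strand separation of a quenched forked DNA duplex (100 nM) by 20 nM WRN with 2 mM ATP, all final. Compounds were preincubated with enzyme 15 min at room temperature.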
POLI inh – qHTS for Inhibitors of Polymerase Iota | Pol iota fluorescent replication assay, 10 min | Potency, µM (doses to about 115 µM), inactives show at the highest dose activity, negative = inhibition, usual class: inhibitors | hit rate 1% among 390,000
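Fluorescent replication assay read twice, at 0 min and 10 min after adding 50 nM (final) substrate. Enzyme (10 nM) and compounds were first incubated 15 min at room temperature; enzyme-free buffer wells were negative controls.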
FEN1 inh-1 – qHTS Assay for the Inhibitors of Human Flap endonuclease 1 (FEN1); Potency, µM (titrated, usually from 114 µM), without a hit: at the top dose activity change, negative = inhibition, most hits filed as inhibitors; hit rate 0.35% among 390,000; Recombinant FEN1 flap cleavage, fluorescence, 15 min; further: on the % scale 0 is the no-effect control and ±100 the full control effect; nearly all actives have a fitted effect of over 65% in size
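Reaction started by adding substrate (50 nM final) to 10 nM enzyme after 15 min room-temperature compound preincubation. Reads at 0 and 15 min, with data normalized and fitted to a four-parameter Hill equation.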
Pol kappa inh-1 – qHTS for Inhibitors of Polymerase Kappa; DNA polymerase kappa (Homo sapiens), Q9UBT6; purified Pol kappa, fluorescent DNA synthesis assay, 10 min; Potency, µM (doses to about 107 µM), for the others: top-dose activity, negative = inhibition, most hits filed as inhibitors; hit rate 0.53% among 400,000; AID 588579, 2011; further: on the % scale 0 is the no-effect control and ±100 the full control effect
Target sequence (Q9UBT6 whole entry, looked up): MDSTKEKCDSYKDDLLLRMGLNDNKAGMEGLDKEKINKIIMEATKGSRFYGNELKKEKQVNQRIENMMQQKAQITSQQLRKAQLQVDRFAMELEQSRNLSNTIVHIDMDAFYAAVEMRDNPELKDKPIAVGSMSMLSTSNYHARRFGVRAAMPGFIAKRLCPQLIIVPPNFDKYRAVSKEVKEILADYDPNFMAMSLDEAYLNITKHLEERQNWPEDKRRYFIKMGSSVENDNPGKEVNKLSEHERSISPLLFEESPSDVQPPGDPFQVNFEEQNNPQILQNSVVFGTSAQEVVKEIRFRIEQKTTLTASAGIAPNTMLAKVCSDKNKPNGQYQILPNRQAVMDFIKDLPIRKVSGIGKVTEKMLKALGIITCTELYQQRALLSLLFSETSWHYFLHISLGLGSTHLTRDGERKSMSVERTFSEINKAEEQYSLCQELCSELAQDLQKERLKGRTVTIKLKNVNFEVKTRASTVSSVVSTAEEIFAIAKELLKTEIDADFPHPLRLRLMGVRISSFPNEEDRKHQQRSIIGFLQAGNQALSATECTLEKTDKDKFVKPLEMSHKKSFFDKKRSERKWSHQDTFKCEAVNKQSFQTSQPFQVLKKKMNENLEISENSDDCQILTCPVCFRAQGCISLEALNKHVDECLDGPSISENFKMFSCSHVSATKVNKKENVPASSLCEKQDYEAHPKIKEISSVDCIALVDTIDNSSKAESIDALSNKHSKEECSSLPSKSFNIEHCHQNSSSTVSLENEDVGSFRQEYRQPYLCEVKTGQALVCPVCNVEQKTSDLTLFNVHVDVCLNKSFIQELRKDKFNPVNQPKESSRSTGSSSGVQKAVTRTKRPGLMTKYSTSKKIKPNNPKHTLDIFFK
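Pol kappa 10 nM + cpd, 15 min RT; start w/ substrate 50 nM final; fluorescence kinetic read, 0 and 10 min. Neg ctrl: buffer, no enzyme.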
Pol eta inh-1 – qHTS for Inhibitors of Polymerase Eta; Potency, µM (top dose mostly 114 µM), inactives show at the top dose activity change, negative = inhibition, actives largely listed as inhibitors; hit rate 1.2% among 390,000; DNA polymerase eta (Homo sapiens), Q9Y253; recombinant Pol eta, fluorescent DNA replication assay; further: on the % scale 0 is the no-effect control and ±100 the full control effect
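Pol eta (10 nM) was preincubated with compounds for 15 min at room temperature, after which fluorescent replication substrate (50 nM final) was added to start the reaction. Fluorescence was read kinetically at 0 and 10 min.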
POLB inh – qHTS Assay for Inhibitors of DNA Polymerase Beta; P06746; Pol beta primer extension/strand displacement, fluorescence kinetic; Potency, µM (titrated, usually from 114 µM), without a hit: at the highest dose activity change, negative = inhibition, usual class: inhibitors; hit rate 1.3% among 340,000; AID 485314, 2010; further: on the % scale 0 is the no-effect control and ±100 the full control effect
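Curves were derived by four-parameter Hill fits of normalized qHTS data. The kinetic fluorescent primer-extension read was taken at 0 and 10 min after 50 nM substrate, following a 15 min room-temperature preincubation of 10 nM enzyme with compounds.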
TbPGK inh – qHTS for inhibitors of Phosphogylcerate Kinase: Hit Validation Screen. Potency, µM (doses to about 57.5 µM), without a hit: at the top dose activity change, negative = inhibition, hits mostly inhibitors. hit rate 79% among 500. shares compounds with Pol kappa inh-1. TbPGK coupled GAPDH assay, Kinase-Glo luminescence; further: on the % scale 0 is the no-effect control and ±100 the full control effect; nearly all actives have a fitted effect of over 65% in size
POLI cherry-pick – qHTS for Inhibitors of Polymerase Iota: Confirmatory Assay for Cherry-picked Compounds. shares compounds with Pol kappa inh-1. Pol iota primer extension, TAMRA/BHQ fluorescence. Potency, µM, hits mostly inhibitors. hit rate 77% among 1,500. AID 720496, 2013
Pol kappa inh-2 – qHTS for Inhibitors of Polymerase Kappa: Confirmatory Assay for Cherry-picked Compounds. shares compounds with Pol eta inh-1. purified Pol-kappa, fluorescent strand-displacement substrate. Potency, µM, hits mostly inhibitors. hit rate 76% among 920
Pol eta inh-2 – qHTS for Inhibitors of Polymerase Eta: Confirmatory Assay for Cherry-picked Compounds. hit rate 64% among 2,600. Potency, µM, hits mostly inhibitors. Pol eta primer extension, TAMRA/BHQ fluorescence, 10 min. shares compounds with Pol eta inh-1
FEN1 inh-2 – qHTS Assay for the Inhibitors of FEN1: Confirmatory Assay for Cherry-picked Compounds; shares compounds with FEN1 inh-1; FEN1 flap cleavage, TAMRA/BHQ2 fluorogenic DNA substrate; Potency, µM, most hits filed as inhibitors; hit rate 79% among 880; AID 720498, 2013; further: nearly all actives have a fitted effect of over 60% in size
WRN helicase inh-2 – qHTS for Inhibitors of WRN Helicase: Confirmatory Assay for Cherry-picked Compounds. shares compounds with WRN helicase inh-1. Potency, µM (highest dose often 57.1 µM), for the others: at the highest dose activity, negative = inhibition, most hits filed as inhibitors. hit rate 63% among 610. WRN helicase DNA unwinding, fluorescence kinetic; further: nearly all actives have a fitted effect of over 65% in size
TO DNA binding – qHTS for Inhibitors of WRN Helicase: Thiazole Orange DNA Binding Counterscreen; shares compounds with WRN helicase inh-1; thiazole orange DNA binding displacement, fluorescence; Potency, µM (highest dose often 57.1 µM), for the others: top-dose activity change, negative = inhibition, usual class: inhibitors; hit rate 10% among 610;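 further: drop in dye fluorescence marks compound binding to DNA; on the % scale 0 is the no-effect control and ±100 the full control effect; nearly all actives have a fitted effect of over 60% in size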
BLM helicase inh – qHTS for Inhibitors of WRN Helicase: BLM Helicase Counterscreen for WRN Inhibitors | Potency, µM (highest dose often 57.1 µM), for the others: top-dose activity change, negative = inhibition, usual class: inhibitors | AID 720503, 2013 | hit rate 60% among 610 | Recombinant BLM helicase DNA unwinding, red fluorescence | shares compounds with WRN helicase inh-1; further: nearly all actives have a fitted effect of over 60% in size
* hit, by the source's call; ? = inconclusive; . = no result shown; [ ] = remark or other dose. This is a sample that favours compounds with a hit; in the whole collection about 2.4% have one here. The call rests on the fitted dose curve; in most records, active means well fitted curve in the direction sought with a large enough effect; inconclusive means small, poorly fitted or top-dose-only effect, or another doubt; inactive means no such curve, though single readings can be large; an effect the other way counts as inactive or inconclusive. Potency means the concentration at half of the fitted maximal effect.

SMILES	WRN helicase inh-1	POLI inh	FEN1 inh-1	Pol kappa inh-1	Pol eta inh-1	POLB inh	POLI cherry-pick	Pol kappa inh-2	Pol eta inh-2	WRN helicase inh-2	TO DNA binding	BLM helicase inh	others
O=C(O)c1c(-c2ccccc2)oc2ccc(OCc3c(F)cccc3Cl)cc12	.	?	-1%	2%	-6%	?	.	.	.	.	.	.
Cc1ccc(C2=NC(=O)/C(=C/c3cc(O)c(O)c(Br)c3)S2)cc1	7.9µM*	1.3µM*	11µM*	1.8µM*	0.79µM*	1.6µM*	17*	5.3*	3.8*	1.7µM*	6.8µM*	0.76µM*
COc1ccc(OC)c(/C=N/c2oc(-c3ccco3)c(-c3ccco3)c2C#N)c1	?	?	-13%	79µM*	79µM*	45µM*	38*	.	48*	22µM*	?	6.8µM*
COc1ccccc1NC(=O)CC1SC(=N)N(c2ccccc2)C1=O (centres undefined)	3%	89%	1%	-4%	-2%	32%	.	.	.	.	.	.
Cc1cccc(C)c1NC(=O)CN1C(=O)S/C(=C\c2cccn2-c2cccc(C(=O)O)c2)C1=O	?	?	50µM*	-27%	22µM*	-109%	38*	.	76*	.	.	.	FEN1 inh-2=76*
O=C(Nc1ccc(S(=O)(=O)NC2=NCCCCC2)cc1)c1cccs1	-2%	1%	-13%	-16%	-10%	.	.	.	.	.	.	.
c1cnc(N2CCN(c3ncc4c(n3)CCNC4)CC2)nc1	.	?	8%	-30%	18µM*	45µM*	17*	3*	24*	22µM*	?	?	FEN1 inh-2=15*
Cc1cc(C(=O)COc2ccccc2C(N)=O)c(C)n1C	6%	182%	0%	-6%	-11%	4%	.	.	.	.	.	.
O=C(O)c1ccc(-n2cccc2/C=C2\SC(=O)N(Cc3ccc(Cl)cc3)C2=O)cc1	.	.	.	.	.	.	42*	.	15*	9.6µM*	-28%	8.6µM*	FEN1 inh-2=76*
O=C1/C(=C/c2ccco2)SC(=S)N1c1cccnc1	13µM*	?	28µM*	8.9µM*	2.8µM*	1.6µM*	3.8*	4.7*	5.4*	22µM*	-22%	8.6µM*	TbPGK inh=3.3µM*
O=C(NCc1ccccc1)c1ccc(NC(=O)C2CCCC2)cc1	1%	36%	16%	0%	-18%	.	.	.	.	.	.	.	TbPGK inh=1%
O=S(=O)(O)c1cc(O)c(N=Nc2ccc(O)cc2O)c2ccccc12	40µM*	.	35µM*	20µM*	10µM*	.	19*	34*	38*	.	.	.	TbPGK inh=23µM*;FEN1 inh-2=85*
COc1ccc(S(N)(=O)=O)cc1C(=O)NNC(=O)CN(C)S(=O)(=O)c1ccc(Cl)cc1	2%	46%	1%	4%	-10%	.	.	.	.	.	.	.
O=Cc1c(NCc2ccc(F)cc2)c2ccccc2[nH]c1=O	2%	38%	-5%	-14%	-19%	1%	.	.	.	.	.	.
COc1ccccc1N(CC(=O)NCc1ccco1)S(=O)(=O)c1ccc(C)cc1	35µM*	5.6µM*	?	32µM*	10µM*	11µM*	21*	11*	27*	17µM*	29%	14µM*	TbPGK inh=16µM*
CC(=C/C(=O)O)/C=C/c1ccc(Cl)o1	?	7.9µM*	-9%	25µM*	1.1µM*	13µM*	21*	.	8.5*	6.1µM*	-7%	3µM*	TbPGK inh=15µM*
COc1ccccc1/C=C/C(=O)c1ccc(Cl)cc1	-7%[11.6 µM]	?	-14%	-4%	-15%	6%	.	.	.	.	.	.
Cc1onc(-c2c(Cl)cccc2Cl)c1C(=O)N1CCSCC1	0%	47%	-9%	-8%	-12%	27%	.	.	.	.	.	.
COc1cc(C(CC(=O)Nc2ccc(C)c(F)c2)N2Cc3ccccc3C2=O)cc(OC)c1OC (centres undefined)	.	36%	0%	-15%	-12%	4%	.	.	.	.	.	.

Screening data (PubChem)
